Shown are actives, neighbours in structure and some others; about 0.92% of the full set was active somewhere.
FEN1 inhibitor – qHTS Assay for the Inhibitors of Human Flap endonuclease 1 (FEN1); P39748; 390,000 compounds, 0.35% hits; Recombinant FEN1 flap cleavage, fluorescence, 15 min; Potency, µM (titrated, usually from 114 µM), inactives show at the top dose activity change, negative = inhibition, usual class: inhibitors; further: nearly all actives have a fitted effect of over 65% in size
Target sequence (P39748 whole entry, looked up): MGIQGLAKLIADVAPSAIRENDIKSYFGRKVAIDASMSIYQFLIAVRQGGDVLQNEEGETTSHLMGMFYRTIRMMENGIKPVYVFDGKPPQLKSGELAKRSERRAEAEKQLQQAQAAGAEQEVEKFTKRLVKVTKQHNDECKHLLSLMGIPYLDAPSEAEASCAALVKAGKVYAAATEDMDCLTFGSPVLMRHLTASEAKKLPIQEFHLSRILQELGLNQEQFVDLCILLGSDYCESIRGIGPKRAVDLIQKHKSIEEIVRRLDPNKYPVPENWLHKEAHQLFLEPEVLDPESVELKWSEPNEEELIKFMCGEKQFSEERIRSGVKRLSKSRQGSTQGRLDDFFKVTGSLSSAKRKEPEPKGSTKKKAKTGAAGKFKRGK
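FEN1 at 10 nM preincubated with compounds 15 min at room temperature, then flap DNA substrate added at 50 nM final. Signal read at 0 and 15 min; concentration-response fitted with four-parameter Hill equation.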
APEX1 inh – qHTS Assay for Inhibitors of the Human Apurinic/apyrimidinic Endonuclease 1 (APE1); DNA repair nuclease/redox regulator APEX1 (Homo sapiens), P27695; recombinant APE1, TAMRA/BHQ-2 abasic DNA cleavage fluorescence; Potency, µM (top dose mostly 65.8 µM), for the others: at the highest dose activity change, negative = inhibition, hits mostly inhibitors; 350,000 compounds, 0.35% hits; AID 2517, 2012;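 further: plate controls were vehicle for no effect and reference inhibitor for full effect; nearly all actives have a fitted effect of over 55% in size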
Target sequence (P27695 whole entry, looked up): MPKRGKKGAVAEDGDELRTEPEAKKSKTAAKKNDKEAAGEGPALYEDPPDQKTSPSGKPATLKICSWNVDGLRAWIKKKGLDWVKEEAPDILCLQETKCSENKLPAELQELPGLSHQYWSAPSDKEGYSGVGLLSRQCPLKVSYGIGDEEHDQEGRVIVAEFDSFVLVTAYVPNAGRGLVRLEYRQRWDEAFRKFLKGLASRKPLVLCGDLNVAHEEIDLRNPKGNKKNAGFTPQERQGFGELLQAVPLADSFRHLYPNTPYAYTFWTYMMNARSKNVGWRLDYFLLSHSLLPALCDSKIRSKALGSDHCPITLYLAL
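0.75 nM APE1 + cpd, 15 min RT; start w/ 50 nM TAMRA/BHQ-2 THF-abasic dsDNA; kinetic fluor 525/598 nm ×3 reads @60 s; Δ(read3−read1); normalized to DMSO and NSC13755 control wells.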
BLM helicase inh – qHTS Assay for Inhibitors of Bloom's syndrome helicase (BLM); RecQ-like DNA helicase BLM (Homo sapiens), P54132; recombinant BLM DNA unwinding, fluorescence dequenching; Potency, µM (titrated, usually from 56.1 µM), for the others: at the highest dose activity change, negative = inhibition, actives largely listed as inhibitors; 350,000 compounds, 0.2% hits; AID 2528, 2010;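 further: plate controls were vehicle for no effect and no enzyme for full effect; nearly all actives have a fitted effect of over 35% in size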
TDP1 inh – qHTS Assay for Inhibitors of Tyrosyl-DNA Phosphodiesterase (TDP1); Tyrosyl-DNA phosphodiesterase 1 (Homo sapiens), Q9NUW8; recombinant TDP1, AlphaScreen DNA substrate cleavage; 350,000 compounds, 0.28% hits; Potency, µM (top dose mostly 130 µM), for the others: top-dose activity change, negative = inhibition, actives largely listed as inhibitors; further: nearly all actives have a fitted effect of over 40% in size
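Recombinant E. coli-expressed Tdp1 (1 nM) preincubated with compound 15 min at RT, then 5'-biotin/3'-phosphotyrosine-FITC DNA substrate (15 nM) added for 5 min. AlphaScreen beads (10 ug/ml) added, 10 min RT; tyrosine-FITC cleavage read as signal loss.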
RECQ1 inh – qHTS Assay for Inhibitors of RecQ-Like Dna Helicase 1 (RECQ1). ATP-dependent DNA helicase Q1 (Homo sapiens), P46063. RECQ1 DNA unwinding, red fluorescence kinetic read. Potency, µM (series often up to 57.3 µM), for inactives: at the highest dose activity, negative = inhibition, actives largely listed as inhibitors. 240,000 compounds, 0.54% hits;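 further: plate controls were vehicle for no effect and no enzyme for full effect; nearly all actives have a fitted effect of over 30% in size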
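50 nM RECQ1T1 preincubated 15 min with compound in Tris pH 8.0 buffer with MgCl2, DTT, Tween-20 and 2.5 ug/ml poly(dI-dC); started with 200 nM TAMRA/BHQ-2 forked duplex and 2 mM ATP. Unwinding read as fluorescence (525/598 nm), two reads 2 h apart.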
* hit, by the source's call; i = inactive; ? = inconclusive; / = not tested or not shown; ! = not active in a repeat; [ ] = another dose, or the depositor's remark. The call rests on the fitted dose curve; in most records, active means well fitted curve in the direction sought with a large enough effect; inconclusive means small, poorly fitted or top-dose-only effect, or another doubt; inactive means no such curve, though single readings can be large; an effect the other way counts as inactive or inconclusive. Unless noted, on the % scale 0 is the no-effect control and ±100 the full control effect; potency means the concentration at half of the fitted maximal effect.

SMILES	FEN1 inhibitor	APEX1 inh	BLM helicase inh	TDP1 inh	RECQ1 inh
COc1cccc(C2c3c(ncn(-c4cccc(Cl)c4)c3=N)Oc3ccc4ccccc4c32)c1 (configuration not stated)	/	/	/	6.9%	/
CN(C)C(=O)c1ccc(-c2cncnc2NCc2cccs2)cc1	/	1.7%	3.3%	28.2µM*	-13.3%
O=C(CSc1nnc(-c2cccc(S(=O)(=O)N3CCCC3)c2)n1-c1ccccc1)Nc1ccc(F)cc1	/	11.7%	/	/	/
CCOc1ccc(C(=O)N/N=C/c2cc(Cl)ccc2[N+](=O)[O-])cc1	-12.4%	5.3%	11.2µM*	2.6%	-2.0%
O=C(NC1CCS(=O)(=O)C1)c1ccc(Br)s1 (configuration not stated)	0.7%	10.4%	/	100µM*	/
CC1=C(CCC(=O)O)c2cc3nc(cc4[nH]c(cc5[nH]c(cc1n2)c(C)c5C(C)O)c(C)c4C(C)O)C(C)=C3CCC(=O)O (configuration not stated)	/	?	-7.6%	15.8µM*	-23.8%
CCCCn1c(C)cc2c(c1=O)[C@H]1O[C@](CCCC)(Cc3c1ccc1ccccc31)O2	/	24.7%[12.4 µM]	-1.4%[12.4 µM]	/	/
O=C(NCCn1cc(SCc2ccccc2)c2ccccc21)c1cccs1	89.1µM*	/	-13.6%	3.2%	/
COc1cccc(NC(=O)CN2C(=O)NC(C)(c3ccc(C)cc3)C2=O)c1 (configuration not stated)	-13.3%	31.5%	3.3%	39.8µM*	/
O=C(O)c1ccc(COc2ccccc2/C=C2\NC(=O)N(Cc3ccccc3F)C2=O)cc1	-13.8%	3.2%	-0.1%	0.0%	-3.4%
C=C(C)C(=O)Nc1ccc(OC(F)(F)C(F)F)c(NC(=O)C(=C)C)c1	-1.4%	-11.1%	-28.2%	12.6µM*	-9.3%
O=C(Nc1c(Cl)cc([N+](=O)[O-])cc1Cl)c1cc(Cl)ccc1O	16.4%	/	/	4.3%	/
COc1cc(/C=C2/SC(=S)NC2=O)ccc1OS(=O)(=O)c1ccc(C)cc1	79.4µM*	-3.9%	-17.1%	5.7%	-27.1%
O=C(C[N+]12CCCc3cccc(c31)CCC2)c1ccc2ccc3cccc4ccc1c2c34	44.7µM*	/	/	/	/
Cn1nnnc1Sc1ncnc2scc(-c3ccc(C(F)(F)F)cc3)c12	-17.9%	-4.3%	/	5.5%	/
CC(=O)Nc1ccn(C2OC(C(COC(C)=O)NC(=O)C(Cc3ccccc3)NC(=O)OC(C)(C)C)C(OC(C)=O)C2OC(C)=O)c(=O)n1 (configuration not stated)	-5.4%	0.0%	1.2%	3.8%	i
COc1ccc(CNc2cc(-c3ccccc3C)ncn2)c(OC)c1	/	-7.1%	-2.3%	/	i
O=C(COC(=O)c1cc(-c2ccco2)nc2ccccc12)NCc1ccccc1	8.1%	-0.6%	-7.6%	-3.5%	-5.4%
FC(F)(F)c1cc(Oc2ccc(Cl)cc2)nc(-c2ccccn2)n1	9.9%	-4.2%	-4.1%	2.0%	-5.0%
O=C(Nc1ccccc1)c1ccccc1NS(=O)(=O)c1ccc(Cl)s1	-2.3%	6.6%	-4.9%	0.0%	9.6%
COc1cc(NS(=O)(=O)c2ccc(C(=O)O)cc2)c2nc(C)ccc2c1	7.1%	/	/	-2.7%	/
COc1cc(/C=C2\SC(=S)N(NC(=O)c3cccnc3)C2=O)ccc1O	-32.4%	?	-3.8%	0.0%	25.1µM*
Nc1nc(-c2ccccc2)c(N=Nc2cccc3ccccc23)s1	-7.6%	?	-14.6%	10.8%	35.5µM*
CCOC(=O)CCN1C(=O)[C@H]2[C@H]3[C@H](O)[C@H](O)C/C(=N/OC/C=C(\C)CCC=C(C)C)[C@@H]3CC[C@@H]2C1=O	/	24.8%[12.4 µM]	5.6%[12.4 µM]	6.9%[21 µM]	i[11.5 µM]
COc1ccc(/C=C2\SC(=O)NC2=S)cc1OC	-20.6%	?	-18.3%	8.2%	31.6µM*
SMILES	FEN1 inhibitor	APEX1 inh	BLM helicase inh	TDP1 inh	RECQ1 inh
CCOc1nc(N=C(N)N)nc2c(C)cccc12	44.7µM*	?	64.9%	-2.5%	28.1%
COC(=O)CCC(=O)OC1(C)C(=O)C=C2C=C3CCCN3C=C2C1=O (configuration not stated)	?	?	-7.2%[12.4 µM]	?	i[11.5 µM]
Cc1ccc2nc(NC(=O)CCCc3nc4ccccc4s3)sc2c1	-1.5%	13.2%	-7.5%	7.6%	-13.3%
Cc1ccc(S(=O)(=O)/N=C2\C=C(Nc3cccc(C(=O)O)c3)C(=O)c3ccccc32)c(C)c1	70.8µM*	52.7%	25.1µM*	9.4%	/
O=C(O)C1CSC(c2ccncc2)N1 (configuration not stated)	-3.9%	-3.3%	2.7%	0.0%	0.6%
CC(C)CC1=NN2C(=N)/C(=C\c3coc4ccccc4c3=O)C(=O)N=C2S1	31.6µM*	20.7%	-8.2%	1.2%	?
O=c1ccsn1Cc1ccccc1	56.2µM*	-4.2%	0.5%	13.9%	-9.5%
COC(=O)c1ccccc1C[C@]1(C(=O)OC)C=C[C@H](C)[C@@H](c2ccccc2)N1C(=O)C(F)(F)F	/	-0.1%	0.0%	3.7%	-1.1%
O=c1[nH]nc(CNc2ccc(C(F)(F)F)cc2)c2ccccc12	14.0%	-1.5%	-6.2%	-3.6%	-2.9%
O=C(O)c1ccc(N/N=C/C=C/c2ccc([N+](=O)[O-])o2)cc1	?	10.6µM*	-23.4%	-14.3%	/
CCN(CC)CCn1c2ccccc2c2cnc(N=CN(C)C)c(C#N)c21	35.5µM*	?	64.2%	-8.2%	10.7%
CC(=O)OC[C@]12CC[C@H]3[C@@](C)(CC[C@H]4C(C)(C)CCC[C@]34C)[C@@H]1C[C@H](C1=CC(=O)O[C@@H]1OC(C)=O)O2	/	13.4µM*	/	-11.3%	/
C=CC1=C(C)C2=CC3=NC(=C(CC(=O)[O-])C4=NC(=C(C)C4=C([O-])[O-])C=c4[n-]c(c(C)c4CC)=CC1=N2)C(CCC(=O)[O-])C3C.[Cu+2].[Na+].[Na+].[Na+] (configuration not stated)	/	0.398µM*	/	/	/
O=C(O)c1cn(-c2ccc(F)cc2)c2cc(N3CCNCC3)c(F)cc2c1=O	44.7µM*	-4.9%	30.5%	6.8%[56.1 µM]	-1.8%
CCN1C/C(=C/c2ccc(N3CCOCC3)cc2)C(=O)/C(=C/c2ccc(N3CCOCC3)cc2)C1	79.4µM*	-8.3%	-7.8%	5.5%	-20.6%
COCCN1C(=O)C(=O)/C(=C(/O)c2ccc(S(=O)(=O)N3CCOCC3)cc2)C1c1ccc(C(C)C)cc1 (configuration not stated)	/	-2.7%	-1.3%	0.0%	-3.5%
CC(=O)c1ccc(-c2ccc(C3C4C=CCCC4(C)C(=O)N3Cc3ccccc3)c(F)c2)cc1 (configuration not stated)	4.1%	-4.7%	-7.7%	5.6%	i
COc1cc(NC(=O)N2CCC3(CC2)Nc2ccccc2-n2cccc23)cc(OC)c1OC	-1.2%	/	-10.3%	10.8%	/
C=CCN(CC=C)S(=O)(=O)c1ncn[nH]1	7.6%	-5.4%	-2.5%	39.8µM*	-14.7%

Source: PubChem BioAssay
